A selection: hits, their analogues and other compounds. The true share with any hit is near 27%.
Cav3 T inh = Cav3.2 calcium influx blockers – cell-based, Fluo-4 calcium fluorescence, FDSS, MLSMR library, primary screen; Voltage-dependent T-type calcium channel subunit alpha-1H (Homo sapiens), O95180; Cav3.2-expressing cells; hits give low values; B-score at 10 µM; 100,000 tested, 4% active;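 active = single-dose well whose peak fluorescence ratio is a statistical outlier from its plate by either plate-standardised score or position-corrected B-score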
CYP2C19 act = human CYP2C19 activators, primary screen, biochemical, luminescence. recombinant CYP2C19, luciferin-H EGE luminescence; hits give high values; 0 = fully inhibited enzyme, 1 = untreated enzyme. activation factor at 5 µM. 96,000 tested, under 10 active. AID 1025, 2008;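 active = activation factor of at least 2 at 5 µM in the primary screen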;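 also: 0 = wells with 2.5 mM tranylcypromine and 1 = vehicle-only wells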
CYP2C9 inh = blockers of cytochrome P450 2C9 activity – biochemical, luminescence, ADME assay, primary screen; inhibition, % at 5 µM; P11712; CYP2C9 Supersomes, luciferin-H conversion; 96,000 tested, 20% active; AID 777, 2007;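 active = blocking of liver enzyme CYP2C9 beyond about 50% at 5 µM, limit read from the data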
Pyk2 oligo antag = antagonists of Pyk2 self-association, primary screen, Q293 cells, FERM NanoBiT luminescence, HTS; Protein-tyrosine kinase 2-beta (Homo sapiens), Q14289; hits give low values; z-score (the deposit names both 25 µM and 10 µM); 99,000 tested, 0.83% active; AID 1347419, 2020;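 active = Z-score of -3 or lower, scaled per plate to the spread of control and sample wells; inactive = z-score above -3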;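 also: negative z-score means lost luminescence so less FERM oligomerization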
CYP2C9 activ = human CYP2C9 activators, primary screen, biochemical, luminescence; Cytochrome P450 2C9 (Homo sapiens), P11712; recombinant CYP2C9, luciferin-H conversion; hits give high values; factor 1 = untreated enzyme, 0 = blocked; activation factor at 5 µM; 96,000 tested, 1.4% active; AID 1024, 2008;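 active = activation factor of 2 or more for CYP2C9 at a 5 µM dose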;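 also: 0 = sulfaphenazole-blocked wells and 1 = vehicle-only wells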
CYP2C19 inhib = blockers of cytochrome P450 2C19 activity – biochemical, luminescence, ADME assay, primary screen. 96,000 tested, 21% active. inhibition, % at 5 µM. CYP2C19 Supersomes, luciferin-H EGE luminescence, 30 min. P33261;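 active = CYP2C19 inhibition above a set limit at 5 µM in the primary screen, cut at about 50% in these data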;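 also: plate controls were negative control wells for no effect and 2.5 mM tranylcypromine positive control for full effect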
Starred values were filed as active, the others as inactive; . = no result shown.

SMILES | Cav3 T inh | CYP2C19 act | CYP2C9 inh | Pyk2 oligo antag | CYP2C9 activ | CYP2C19 inhib
Cc1cccc(NC(=O)CCn2nc(C)cc2C)c1 | . | 0.3 | -160 | 0.08 | 2.6* | 71*
CCn1c(CCNC(=O)c2cccs2)nnc1SCC(=O)NC1CCCCC1 | 0.53 | 1 | -1 | 1.1 | 1 | 0
O=C(Nc1ccc(CN2CCOCC2)cc1)c1ccc(-c2ccc(Br)cc2)o1 | 1.4 | 0.8 | 23 | -1.5 | 0.8 | 18
O=C(Oc1cccc2cccnc12)c1ccc2c(c1)OCCO2 | -0.74 | 0.6 | -231 | 0.19 | 3.3* | 45
CCOc1cc2c(C)cc(=O)oc2cc1Cl | -0.34 | 1 | -2 | 0.41 | 1 | 2
COc1ccc(OC)c(-n2c(-c3ccccc3)n[nH]c2=S)c1 | . | 0.6 | 13 | -0.09 | 0.9 | 44
O=C(Nc1nccs1)c1cc(S(=O)(=O)N2CCOCC2)ccc1Cl | 1.8 | 0.9 | 5 | -0.78 | 1 | 6
COC(=O)c1ccc(CSc2nc3ccccc3[nH]2)o1 | -0.12 | 0.2 | 36 | 2 | 0.6 | 81*
COCCN(C(=O)CCC(=O)Nc1ccccn1)C(C(=O)NC1CCCC1)c1ccc(OC)cc1 (stereo not drawn) | 0.015 | . | . | 0.64 | . | .
CN(C)S(=O)(=O)c1cccc(C(=O)N2CCN(Cc3ccccc3)CC2)c1 | 1.1 | 0.5 | 4 | -0.03 | 1 | 53*
Cc1cc(C)c2c(N)c(C(=O)N3CCCCCC3)sc2n1 | -0.85 | 0.5 | -45 | 0.12 | 1.5 | 51*
Cn1c(CSCc2ccc(Cl)cc2)nnc1SCC(=O)Nc1nc2ccccc2s1 | 0.8 | 0.9 | 13 | 1.6 | 0.9 | 6
CCOC(=O)c1cccc(NC(=O)c2cc3sccc3n2C)c1 | -1.8 | 0 | 92* | -1.2 | 0.1 | 96*
Cc1ccc(Oc2ncccc2/C=N/OCc2ccc(Cl)c(Cl)c2)cc1 | . | 1.2 | -17 | 1.1 | 1.2 | -15
CCc1ccc(C2CC(c3ccc(F)cc3)Nc3nc(N)nn32)cc1 (stereo not drawn) | -0.00015 | 0.5 | 3 | . | 1 | 51*
C=C1CCN([C@@H](C)C(=O)NCCCCCC)S(=O)(=O)c2ccccc21 | 0.26 | . | . | . | . | .
COc1ccc(NC(=O)c2ccccc2NC(=O)CSc2ccc(Cl)cc2)cc1 | -1 | 0.4 | 62* | 0 | 0.4 | 62*
O=C(Cc1ccccc1)NCc1ccc2c(c1)OCO2 | -2.7 | 0.1 | 54* | -0.14 | 0.5 | 95*
O=C(CCCOc1ccccc1)N1CCCCC1 | 0.42 | 0.4 | 3 | 0.66 | 1 | 56*
Clc1ccc(-c2ccc(/C=N/Nc3cc(N4CCOCC4)nc(N4CCOCC4)n3)o2)cc1 | 0.21 | . | . | -0.53 | . | .
CN(CC(=O)Nc1cccnc1)S(=O)(=O)c1cc(Cl)ccc1Cl | -1.2 | 0.2 | 48 | -0.28 | 0.5 | 80*
O=C(Oc1ccc(OC(=O)c2ccco2)c(S(=O)(=O)c2ccc(Br)cc2)c1)c1ccco1 | -1.7 | 0.4 | 72* | -0.25 | 0.3 | 64*
COc1ccc2[nH]c(=O)c(CN(Cc3cccs3)Cc3nnnn3Cc3ccccc3)cc2c1 | 0.068 | 0.9 | 13 | 0.3 | 0.9 | 5
COc1cc(/C=N/NC(=O)Cn2nc([N+](=O)[O-])cc2C)cc(Br)c1OCc1ccccc1 | -1.5 | 0.4 | 74* | -0.44 | 0.3 | 59*
CC(C)(C)C(=O)N1CCC(O)(CS(=O)(=O)Cc2ccccc2Cl)CC1 | 0.11 | 0.9 | 14 | 1.6 | 0.9 | 13
SMILES | Cav3 T inh | CYP2C19 act | CYP2C9 inh | Pyk2 oligo antag | CYP2C9 activ | CYP2C19 inhib
CC(C)C[C@H](NC(=O)c1nc[nH]c1C(=O)N1CCN(C(=O)OC(C)(C)C)CC1)C(=O)OC(C)(C)C | 1.2 | . | . | . | . | .
CCOc1ccc(CNC(=O)CCn2c(=O)oc3ccccc32)cc1OC | 0.43 | 0.7 | 8 | 0.99 | 0.9 | 27
COc1ccccc1CNC(=O)c1cccs1 | 0.46 | 0.6 | -2 | -0.34 | 1 | 45
COc1cc(S(=O)(=O)N2CCN(C)CC2)c(OC)cc1Br | -0.13 | 0.9 | -36 | -0.45 | 1.4 | 8
Cc1ccccc1OCc1nc(-c2ccc(NC(=O)c3ccco3)cc2)no1 | 0.38 | . | . | -0.04 | . | .
Cn1cccc1C(=O)NC(=O)COC(=O)CC12CC3CC(CC(Br)(C3)C1)C2 | -0.33 | 1.1 | 22 | -0.31 | 0.8 | -10
CCN(CC)S(=O)(=O)c1ccc2c(c1)nc(SCC(=O)NC1CC1)n2-c1ccccc1OC | -3.4 | 0.8 | 75* | -3.3* | 0.2 | 21
COC(=O)c1ccccc1NC(=O)CN1CCN(C23CC4CC(CC(C4)C2)C3)CC1 | 1.3 | 0.7 | 53* | 0.92 | 0.5 | 33
CC1CCCC(N2C(=O)NC(NC(=O)c3ccco3)(C(F)(F)F)C2=O)C1C (stereo not drawn) | -0.41 | 0.4 | 43 | 0.24 | 0.6 | 63*
CCc1nnc(NC(=O)CSc2nnc(C3CCCCC3)n2-c2ccccc2)s1 | -2 | 0.7 | 20 | -1.3 | 0.8 | 26
Cc1ccc(CNC(=O)Nc2cccs2)cc1 | -1.4 | 0.5 | 10 | 0.35 | 0.9 | 51*
Cc1ccccc1N1CCN(c2ncnc3c2cnn3Cc2ccc(Cl)cc2)CC1 | -4.6* | 0.6 | 76* | -0.29 | 0.2 | 41
N#Cc1c(SCc2ccccc2)nc(N2CCOCC2)c2c1CCCC2 | -5.4* | 0.7 | 92* | -1.8 | 0.1 | 35
O=C1c2cccc3c(O)ccc(c23)C(=O)N1Cc1ccccc1 | -10* | 0.4 | -51 | -0.09 | 1.5 | 64*
O=C(CCN1CCCCC1)Nn1c(=S)[nH]c2ccccc2c1=O | 0.7 | 1.1 | 16 | 1.5 | 0.8 | -11
CCCCCn1cnc2sc(-c3ccccc3)cc2c1=O | -1 | 0.6 | 58* | 0.68 | 0.4 | 44
CC1=CC(C)(C)N(C(=O)CSc2nnc(-c3ccc(C)cc3)o2)c2ccc(C)cc21 | . | 0 | 95* | -0.61 | 0.1 | 96*
CC1=C(C(=O)OCc2ccccc2)C(c2ccccc2OC(F)F)NC(=O)N1 (stereo not drawn) | -1.5 | 0.6 | 15 | -1.8 | 0.9 | 44
CCCCS(=O)(=O)Nc1ccc2c(c1)ncn2C1CCCCC1 | -0.046 | 0.9 | 85* | -1.1 | 0.2 | 11
COc1cccc(NC(=O)c2cn(C)c(=O)c3cc(OC)c(OC)cc23)c1 | 1.1 | 1.1 | 18 | 1.5 | 0.8 | -6
COc1ccc(C(=O)NCCSCc2ccco2)cc1OC | 1.3 | 0.6 | -6 | -0.22 | 1.1 | 37
NC1=NC[C@@H](Cc2ccc(O)cc2)N1CCCCC1CCCCC1 | -1.5 | . | . | . | . | .
